PubChem BioAssay AID1159580 (chemical genetic matrix, 2015)
Where “and” joins values, the source holds several entries; their conditions need not be identical. Equal entries are not always repeated. Hit rate of the full screen: of about 5,500 compounds, about 2,000 (36%) were called active. Another 18% or so got no clear call; they are omitted. Cut-off read from the data, not from the text of the source: active = normalized growth mostly below about 0.91 (no sharp cut-off); inconclusive = no clear call, values can overlap the other calls; inactive = mostly above about 0.92. The list shows a part of the results.

Experiment: chemical genetic growth profiling, strain panel (AID 1159580);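 note: tested at 20 µM; growth read once vehicle control cultures reached saturation at 30 °C; 1 = growth at the plate median or of vehicle wells; lower values mean less growth of the strain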
Conditions: S. cerevisiae deletion strains, growth OD
[1] = locus YAL013W, strain DEP1, hits give low values
[2] = locus YBR229C, strain ROT2, hits give low values
[3] = locus YDL101C, strain DUN1, hits give low values
[4] = locus YDR150W, strain NUM1, hits give low values
[5] = locus YEL061C, strain CIN8, hits give low values
[6] = locus YHR030C, strain SLT2, hits give low values
[7] = locus YJR043C, strain POL32, hits give low values
[8] = locus YJR075W, strain HOC1, hits give low values
[9] = locus YKL190W, strain CNB1, hits give low values
[10] = locus YLR039C, strain RIC1, hits give low values
[11] = locus YLR262C, strain YPT6, hits give low values
[12] = locus YMR263W, strain SAP30, hits give low values
[13] = locus YNL153C, strain GIM3, hits give low values
[14] = locus YNL322C, strain KRE1, hits give low values
[15] = locus YOL006C, strain TOP1, hits give low values

Measured: normalized growth

CNC(C)[C@@H]1CC[C@@H](N)[C@@H](OC2[C@@H](N)C[C@@H](N)[C@H](OC3OC[C@](C)(O)[C@H](NC)[C@H]3O)[C@H]2O)O1 (stereo not given in full)
inactive: [1] 1.02 | locus YAL021C, strain ccr4, hits give low values 1.02 | locus YAL026C, strain drs2, hits give low values 0.997 | locus YAL030W, strain snc1, hits give low values 0.998 | locus YBL061C, strain skt5, hits give low values 0.977 | locus YBR009C, strain hhf1, hits give low values 1.01 | locus YBR021W, strain FUR4, hits give low values 1.02 | locus YBR023C, strain chs3, hits give low values 0.988 | locus YBR171W, strain sec66, hits give low values 0.986 | [2] 1.02 | locus YBR231C, strain swc5, hits give low values 0.982 | locus YBR279W, strain paf1, hits give low values 0.991 | locus YCL011C, strain gbp2, hits give low values 1.01 | locus YCL016C, strain dcc1, hits give low values 1 | locus YCL029C, strain bik1, hits give low values 1.01 | locus YCL069W, strain vba3, hits give low values 0.992 | locus YCR088W, strain abp1, hits give low values 0.999 | locus YDL005C, strain med2, hits give low values 0.98 | locus YDL035C, strain GPR1, hits give low values 1.01 | locus YDL040C, strain nat1, hits give low values 0.994 | locus YDL074C, strain BRE1, hits give low values 1.03 | [3] 1.01 | locus YDL134C, strain PPH21, hits give low values 1 | locus YDL185W, strain tfp1, hits give low values 1.02 | locus YDL192W, strain arf1, hits give low values 1.04 | locus YDR001C, strain nth1, hits give low values 0.988 | locus YDR069C, strain doa4, hits give low values 0.988 | locus YDR101C, strain arx1, hits give low values 0.992 | locus YDR137W, strain rgp1, hits give low values 1.01 | [4] 1.01 | locus YDR159W, strain sac3, hits give low values 0.995 | locus YDR162C, strain NBP2, hits give low values 1.01 | locus YDR195W, strain ref2 0.947 | locus YDR297W, strain sur2, hits give low values 0.983 | locus YDR318W, strain mcm21, hits give low values 1.02 | locus YDR334W, strain swr1, hits give low values 0.98 | locus YDR335W, strain msn5, hits give low values 0.98 | locus YDR388W, hits give low values 1.01 | locus YDR392W, strain spt3, hits give low values 1.03 | locus YDR502C, strain sam2, hits give low values 1.05 | locus YEL003W, strain gim4, hits give low values 0.975 | locus YEL037C, strain rad23, hits give low values 0.995 | locus YEL061C, strain CIN8 (second series), hits give low values 0.982 | [5] 1.02 | locus YER015W, strain faa2, hits give low values 0.993 | locus YER016W, strain bim1, hits give low values 0.979 | locus YER110C, hits give low values 1.02 | locus YER111C, strain swi4, hits give low values 0.976 | locus YER155C, strain BEM2 (second series), hits give low values 0.997 | locus YER155C, strain BEM2, hits give low values 1.01 | locus YER167W, strain BCK2, hits give low values 1.01 | locus YFR010W, strain ubp6, hits give low values 0.98 | locus YGL078C, strain dbp3, hits give low values 1.02 | locus YGL086W, strain mad1, hits give low values 1.01 | locus YGL167C, strain pmr1, hits give low values 0.982 | locus YGL173C, strain kem1, hits give low values 0.974 | locus YGL227W, strain vid30, hits give low values 0.987 | locus YGL240W, strain doc1, hits give low values 0.99 | locus YGL248W, strain PDE1, hits give low values 1.01 | locus YGL253W, strain hxk2, hits give low values 0.987 | locus YGR135W, strain pre9, hits give low values 1.05 | locus YGR229C, strain SMI1, hits give low values 1.01 | locus YGR252W, strain gcn5, hits give low values 1.04 | locus YHR013C, strain ard1, hits give low values 1.02 | locus YHR027C, strain rpn1, hits give low values 1 | [6] 1.02 and 0.984 | locus YHR079C, strain IRE1 (second series), hits give low values 1.02 | locus YHR079C, strain IRE1, hits give low values 1.01 | locus YHR094C, strain hxt1, hits give low values 1.01 | locus YHR129C, strain ARP1, hits give low values 1 | locus YHR142W, strain chs7, hits give low values 0.971 | locus YHR200W, strain rpn10, hits give low values 1.03 | locus YIL066C, strain RNR3, hits give low values 1.01 | locus YIL073C, strain SPO22, hits give low values 1.04 | locus YIL125W, strain kgd1, hits give low values 1.02 | locus YIR030C, strain dcg1, hits give low values 1.03 | locus YJL092W, strain hpr5, hits give low values 0.993 | locus YJL095W, strain BCK1 (second series), hits give low values 0.993 | locus YJL095W, strain BCK1, hits give low values 1.02 and 1 | locus YJL115W, strain asf1, hits give low values 0.982 | locus YJL129C, strain trk1, hits give low values 0.964 | locus YJL134W, strain LCB3, hits give low values 1.02 | locus YJL154C, strain vps35, hits give low values 0.999 | locus YJL164C, strain tpk1, hits give low values 1.01 | locus YJL166W, strain qcr8, hits give low values 0.984 | locus YJL168C, strain set2, hits give low values 1.02 | locus YJL187C, strain SWE1 (second series), hits give low values 1.01 | locus YJL187C, strain SWE1, hits give low values 0.992 | [7] 0.996 | locus YJR066W, strain TOR1, hits give low values 0.999 | [8] 1.03 | locus YKL009W, strain mrt4, hits give low values 1.01 | locus YKL068W, hits give low values 1.01 | locus YKL085W, strain MDH1 (second series), hits give low values 1.02 | locus YKL085W, strain MDH1, hits give low values 1.02 | locus YKL160W, strain elf1, hits give low values 0.977 | [9] 1.02 | locus YKR001C, strain vps1, hits give low values 1.02 | locus YKR026C, strain gcn3, hits give low values 1 | locus YKR091W, strain srl3, hits give low values 0.986 | locus YLL001W, strain dnm1, hits give low values 0.972 | locus YLL026W, hits give low values 0.996 | locus YLL041C, strain sdh2, hits give low values 0.995 | locus YLR027C, strain aat2, hits give low values 0.991 | [10] 1.08 | locus YLR058C, strain SHM2, hits give low values 1.03 | locus YLR102C, strain apc9, hits give low values 1.03 | locus YLR113W, strain HOG1, hits give low values 0.987 | locus YLR221C, strain rsa3, hits give low values 0.99 | locus YLR258W, strain gsy2, hits give low values 1 | locus YLR262C, strain YPT6 (second series), hits give low values 0.977 | [11] 1.05 | locus YLR268W, strain sec22, hits give low values 1.01 | locus YLR320W, strain mms22, hits give low values 1 | locus YLR330W, strain CHS5, hits give low values 1.01 | locus YLR342W, strain FKS1 (second series), hits give low values 0.996 | locus YLR342W, strain FKS1, hits give low values 0.977 | locus YLR357W, strain rsc2, hits give low values 0.991 | locus YLR370C, strain arc18, hits give low values 0.984 | locus YLR371W, strain rom2, hits give low values 1.01 | locus YLR384C, strain iki3, hits give low values 0.992 | locus YLR418C, strain cdc73, hits give low values 1.02 | locus YML016C, strain PPZ1, hits give low values 1.01 | locus YML032C, strain rad52, hits give low values 1.02 | locus YML120C, strain ndi1, hits give low values 0.996 | locus YML124C, strain tub3, hits give low values 1.01 | locus YMR058W, strain fet3, hits give low values 0.994 | locus YMR078C, strain ctf18, hits give low values 1.02 | locus YMR125W, strain sto1, hits give low values 0.979 | locus YMR129W, hits give low values 1 | locus YMR205C, strain PFK2, hits give low values 0.987 | locus YMR223W, strain ubp8, hits give low values 1.04 | locus YMR231W, strain pep5, hits give low values 0.988 | [12] 1.01 | locus YMR307W, strain GAS1, hits give low values 1 | locus YNL067W, strain RPL9B, hits give low values 1.02 | locus YNL071W, strain lat1, hits give low values 0.996 | [13] 1.01 | locus YNL183C, strain NPR1, hits give low values 0.97 | locus YNL209W, strain ssb2, hits give low values 1 | locus YNL233W, strain BNI4, hits give low values 1.01 | locus YNL248C, strain rpa49, hits give low values 1.02 | locus YNL250W, strain rad50, hits give low values 1.05 | locus YNL271C, strain bni1, hits give low values 1.03 | locus YNL298W, strain CLA4, hits give low values 1.02 | locus YNL307C, strain MCK1, hits give low values 1.03 | locus YNL322C, strain KRE1 (second series), hits give low values 0.988 | [14] 1.02 | locus YNR049C, strain mso1, hits give low values 0.986 | locus YNR052C, strain pop2, hits give low values 1.02 | [15] 1.06 | locus YOL012C, strain htz1 0.693 | locus YOL147C, strain pex11, hits give low values 1.02 | locus YOR001W, strain rrp6, hits give low values 0.985 | locus YOR061W, strain CKA2, hits give low values 1.01 | locus YOR069W, strain VPS5, hits give low values 1.01 | locus YOR070C, strain gyp1, hits give low values 0.987 | locus YOR080W, strain dia2, hits give low values 0.982 | locus YOR083W, strain WHI5, hits give low values 0.977 | locus YOR106W, strain vam3, hits give low values 0.983 | locus YOR136W, strain idh2, hits give low values 1.02 | locus YOR144C, strain elg1, hits give low values 1.01 | locus YOR184W, strain ser1, hits give low values 1.03 | locus YOR231W, strain MKK1, hits give low values 0.976 | locus YOR265W, strain rbl2, hits give low values 0.987 | locus YOR270C, strain vph1, hits give low values 0.996 | locus YOR290C, strain snf2, hits give low values 1.01 | locus YOR316C, strain cot1, hits give low values 1.02 | locus YPL051W, strain arl3, hits give low values 0.982 | locus YPL078C, strain atp4, hits give low values 0.973 | locus YPL106C, strain sse1, hits give low values 1 | locus YPL240C, strain hsp82, hits give low values 0.99 | locus YPL256C, strain CLN2, hits give low values 0.988 | locus YPR119W, strain clb2, hits give low values 1.03 | locus YPR141C, strain kar3, hits give low values 1.02 | locus YPR163C, strain tif3, hits give low values 1.02 | locus YPR167C, strain met16, hits give low values 1.02 | strain wtn01, hits give low values 1.01

Cn1c(Sc2ccc(C(F)(F)F)cc2[N+](=O)[O-])nnc1C(F)(F)F
inactive: [1] 1 | [2] 1.01 | [3] 1.02 | [4] 0.988 | [5] 1 | locus YGR078C, strain PAC10, hits give low values 1.01 | [6] 1.04 | locus YHR087W, strain rtc3, hits give low values 1 | [7] 1 | [8] 0.973 | [9] 1.01 | [10] 1.02 | locus YLR058C, strain SHM2 (second series), hits give low values 1.01 | locus YLR085C, strain ARP6, hits give low values 1.05 | [11] 1.01 | locus YML094W, strain GIM5, hits give low values 1.05 | locus YMR219W, strain ESC1, hits give low values 0.996 | [12] 0.994 | locus YNL128W, strain TEP1, hits give low values 0.994 | [13] 1 | locus YNL298W, strain CLA4 (second series), hits give low values 0.993 | [14] 1 | locus YNR030W, strain Alg12, hits give low values 1.02 | [15] 0.899 | locus YPL055C, strain LGE1, hits give low values 1.01 | locus YPL241C, strain CIN2, hits give low values 1.11 | locus YPR135W, strain CTF4, hits give low values 1.05
